The structures appear in SMILES notation. This is part of a sample that, as a whole, favours compounds with a hit. Of some 83,000 tested, about 20% had one in any assay.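 Percent growth is the endpoint: 0 to 100 indicates growth inhibition (40 means 60% inhibition), 0 means no net growth, and negative values indicate cell death.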 A number with no mark means an inactive call. The source made the active and inactive calls. How the source made its calls: active means growth percent below 10; inactive means the rest.

The assay relates to MDA-MB-468 breast. Kind of assay: NCI-60 one-dose screen, 48 h (100 = growth as untreated, 0 = no growth, -100 = all killed). As to conditions: 10 µM unless noted.
As to `[Ag].[Ag].[NH-]S(=O)(=O)c1ccc(N=Nc2cc(N=Nc3ccc(S([NH-])(=O)=O)cc3)c3c(NC(=O)C(Cl)Cl)cccc3c2OC(=O)C(Cl)Cl)cc1.[c-]1nccs1.[c-]1nccs1`, the growth was 61.4%.

Turning to `CN1[C@@H]2CC[C@H]1/C(=C\c1ccccc1)C(=O)/C2=C/c1ccccc1`, the growth is 16.2%.

On to `C=C(Cl)COC(=O)C(C)(C)O`, for which the growth is 118%.

For `COC(=O)C1=Nc2ccc(F)cc2/C1=C/c1sc(=S)[nH]c1O`, the growth is 13.4%.

On to `O=C(Nc1ccc(F)cc1)c1ccc(C(=O)Nc2ccc(F)cc2)cc1`, for which the growth was 99.7%.

Turning to `C=C(C)[C@@H]1CC[C@]2(C(=O)N3CCN(C)CC3)CC[C@]3(C)[C@H](CC[C@@H]4[C@@]5(C)C/C(=C/c6ccncc6)C(=O)C(C)(C)[C@@H]5CC[C@]43C)[C@@H]12`, the growth is 55.6%.

Consider `COc1ccc(/C(C)=C(\c2ccc(Cl)cc2)c2ccc(OCCN3CCCCC3)cc2)cc1F`, for which the growth is 15.7%.

Take `CCN(CC)CCCC(Cc1ccccc1)Nc1c2ccc(Cl)cc2nc2ccc(OC)cc12` (configuration not stated): the growth was -72.3% (active).

On to `O=C(OCC(O)C1OC(c2ccccc2)OC(COC(=O)c2ccccc2)C1O)c1ccccc1` (configuration not stated), for which the growth was 100%.

Consider `Cc1cc(Nc2ccc(F)cc2)nc(N2CCN(c3ccnc4cc(Cl)ccc34)CC2)n1`, for which the growth is 17.6%.

On to `O=[N+]([O-])c1ccc(C2CC(c3ccccc3)=Nc3ccccc3S2)cc1` (configuration not stated), for which the growth was 77.7%.

Regarding `Cn1cc(-c2noc(C(=O)c3cn(C)c4ncccc34)n2)c2ccccc21`, the growth is -9.42% (active).

Source of the values: PubChem BioAssay (NCI).
